Results: PubChem BioAssay AID1508621 (National Center for Advancing Translational Sciences (NCATS), 2021)
Records with an inconclusive call do not appear. Where a call stands in place of a potency, no number is given. Active and inactive are the calls of the source. Calls come from the whole dose curve; as a rule, active = well fitted inhibition curve with a large enough effect; inconclusive = small, poorly fitted or top-dose-only effect; inactive = no such curve, though single readings can be large or run the other way.

Test: Confirmatory qHTS for Identification of Small Molecule Inhibitors of Huntingtin Promoter Activity; note: nearly all actives have a fitted effect of over 65% in size
Conditions: HEK293 HTT promoter firefly luciferase reporter, 24 h; series mostly up to 57.5 µM
Procedure, shortened: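 Activity normalized between vehicle control (0%) and zero RLU (-100%) from firefly luminescence (Dual-Glo). Compounds, up to 57.5 uM final, incubated 24 h at 37C on HEK293 reporter cells plated 24 h earlier.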
Potency is the fitted concentration of half-maximal effect.

Row | SMILES | Potency
1 | CN1C(=O)c2ccccc2Sc2ccc(NC(=O)NCc3ccc(Cl)cc3)cc21 | 23.9 µM (active)
2 | Cc1ccc(C)c(N2CCN(C(=O)c3nn(C)c4c3CS(=O)(=O)c3ccccc3-4)CC2)c1 | 23.9 µM (active)
3 | Cc1ccc(S(=O)(=O)n2nc(-c3ccccc3)nc2NCc2ccccc2Cl)cc1 | inactive
4 | O=C(CN1c2ccc(Br)cc2-c2ccccc2S1(=O)=O)N1CCCCC1 | inactive
5 | CCc1ccc2c(c1)-c1ccccc1S(=O)(=O)N2CC(=O)N1CCC(C)CC1 | inactive
6 | Cc1ccccc1C(=O)Nc1nc(-c2ccc(Br)cc2)ns1 | inactive
7 | O=C(C=Cc1cccc(S(=O)(=O)Nc2ccccc2)c1)NO | inactive
8 | CCOC(=O)c1ccc(C#Cc2ccc3c(c2)C(C)(C)CCS3)nc1 | inactive
9 | Cc1ccc(S(=O)(=O)n2nc(-c3ccco3)nc2NCc2ccccc2Cl)cc1 | inactive
10 | O=C(Nc1cccc(C(=O)N2CCN(c3ccc(Cl)cc3)CC2)c1)c1nsc2ccccc12 | inactive
11 | O=C(O)c1ccc2c(c1)N(Cc1ccc(F)cc1)C(=O)c1ccccc1S2=O (configuration not stated) | inactive
12 | Cn1c(=O)n(C)c2cc(NS(=O)(=O)c3ccccc3)c(NCc3ccccc3)cc21 | inactive
13 | COc1cc(C[C@@H](CO)[C@H](CO)Cc2ccc(O)c(OC)c2)ccc1O | inactive
14 | Cc1ccccc1Cn1c(=O)n(Cc2ccco2)c(=O)c2oc3ccccc3c21 | inactive
15 | O=C(CSc1nccn1Cc1ccc(F)cc1)Nc1nc2ccccc2s1 | inactive
16 | CN[C@H]1[C@@H](O)[C@@H]2O[C@@H]3O[C@H](C)CC(=O)[C@]3(O)O[C@@H]2[C@@H](NC)[C@H]1O | inactive
17 | CCS(=O)(=O)N1CC(CC#N)(n2cc(-c3ncnc4[nH]ccc34)cn2)C1 | inactive
18 | COc1ccccc1C1Nc2c(sc3nc(C)cc(C)c23)C(=O)N1c1ccccc1 (configuration not stated) | inactive
19 | FC(F)(F)c1cccc(Nc2nc3nonc3nc2Nc2ccc(Cl)cc2)c1 | 0.379 µM (active)

Row | SMILES | Potency
20 | CCS(=O)(=O)c1ncc(Cl)c(C(=O)N(Cc2ccccc2)c2ccc(OC)cc2)n1 | 10.7 µM (active)
21 | Cc1ccc(CN(C(=O)c2ccc(OCC(C)C)cc2)c2ccccn2)o1 | inactive
22 | Cc1ccc(C)c(OCCCC(C)(C)C(=O)O)c1 | inactive
23 | CCOc1ccccc1NC(=O)C(=O)c1cc(C)n(-c2ccc(F)cc2)c1C | inactive
24 | COc1cc(OC)cc(C(=O)Nc2c(C(=O)Nc3ccc(F)cc3)oc3ccccc23)c1 | inactive
25 | CCOc1ccc(S(=O)(=O)N(C(C)=O)c2ccc3oc(C)c(C(=O)OC)c3c2)cc1 | 4.78 µM (active)
26 | CCCCOC(=O)c1ccc(NC(=O)c2sc3nc(C)cc(C)c3c2N)cc1 | 12 µM (active)
27 | Cc1nc(Nc2n[nH]c3c2CN(C(=O)N[C@H](CN(C)C)c2ccccc2)C3(C)C)c2sccc2n1 | inactive
28 | O=C(NCc1cccnc1)C(=O)NCC(c1cccnc1)N1CCN(c2ccccc2F)CC1 (configuration not stated) | inactive
29 | Cn1cnc(=N)c2[nH]cnc21 | inactive
30 | CCOc1ccc(Nc2ncnc3c2nc2n3CCCCC2)cc1 | inactive
31 | CCOc1ccc(C2=C(C(=O)CC)Sc3nncn3N2C(=O)CC)cc1 | inactive
32 | O=c1c(-c2ccc(O)cc2)coc2cc(O)ccc12 | inactive
33 | CN(C)C(=O)COC(=O)Cc1ccc(OC(=O)c2ccc(N=C(N)N)cc2)cc1 | inactive
34 | COc1ccccc1C1CC(=O)NC(C)=C1C(=O)OC1CCCCCC1 (configuration not stated) | inactive
35 | C#Cc1cccc(Nc2ncnc3cc(OC)c(OCCCCCCC(=O)NO)cc23)c1 | inactive
36 | CCCCC(=O)Nc1cccc(-c2nc3ccccc3s2)c1 | inactive
37 | C1=CCOCc2cc(ccc2OCCN2CCCC2)Nc2nccc(n2)-c2cccc(c2)OCC1 | 9.53 µM (active)
